Data as given in the supplement of paper PMC10849652.
About 7,900 targets were measured; listed, in parts, are those with a hit and a random draw of the rest. About 0.6% of all pairs of compound and target were hits.

How the values were obtained:
Assay in all cases: log2 fold change, soluble protein after heating vs DMSO (PISA); higher = thermal stabilisation; K562 cells, 10 uM, 30 min; active = over 0.2 and 3.5 SD of the protein, either way, in both replicates (recomputed)
erlotinib = compound: C#Cc1cccc(Nc2ncnc3cc(OCCOC)c(OCCOC)cc23)c1 [erlotinib]
How it was run: (§1)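 Quantification of soluble protein used TMTpro 16plex LC-MS/MS, with channel sums equalised. Samples were the supernatant after 21,000xg for 90 min of pooled aliquots from K562 cells (2×10^6 cells/mL) treated with 10 μM compound for 30 min, heated for 3 min over 48°C-58°C, and extracted in PBS with 0.5% NP-40 at 4°C. Values, from duplicates, describe thermal stability against control samples on a log2 fold-change scale.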

[1] = compound: C1=CC(=CC=C1C2=NC3=C(N2)C=C(C=C3)C(=O)N)OC4=CC=C(C=C4)Cl
How it was run: as §1

[2] = compound: C1=CC=C(C=C1)C2=NC(=C(N2)C3=CC=NC=C3)C4=CC(=C(C=C4)Cl)O
How it was run: as §1

[3] = compound: C1CCN(C1)C(=O)NC2=CC=CC(=C2)NC3=NC=C(C(=N3)NCCC4=CN=CN4)Br
How it was run: as §1

[4] = compound: C1CN(CCC1(CC2=CC=C(C=C2)Cl)N)C3=NC=NC4=C3C=CN4
How it was run: as §1

IRAK-1-4 Inhibitor I = compound: C1COCCN1CCN2C3=CC=CC=C3N=C2NC(=O)C4=CC(=CC=C4)[N+](=O)[O-] [IRAK-1-4 Inhibitor I]
How it was run: as §1

ralimetinib = compound: CC(C)(C)Cn1c(N)nc2ccc(-c3[nH]c(C(C)(C)C)nc3-c3ccc(F)cc3)nc21 [ralimetinib]
How it was run: as §1

[5] = compound: CC(C)C1=C2N=C(C=C(N2N=C1)NCC3=CC=CC=C3)NCCCCCCN
How it was run: as §1

[6] = compound: CC(C)C[C@@H](C=O)NC(=O)[C@H](CC(C)C)NC(=O)[C@H](CC(C)C)NC(=O)OCc1ccccc1
How it was run: as §1

pinometostat = compound: CC(C)N(C[C@H]1O[C@@H](n2cnc3c(N)ncnc32)[C@H](O)[C@@H]1O)[C@H]1C[C@@H](CCc2nc3cc(C(C)(C)C)ccc3[nH]2)C1 [pinometostat]
How it was run: as §1

[7] = compound: CC1=C(C(CC(=O)N1)C2=CC=C(C=C2)C(F)(F)F)C(=O)NC3=C(C=C4C(=C3)C=NN4)F
How it was run: as §1

[8] = compound: CC1=C(C2=C(C=C1)C(=O)C3=CC=CC=C3N2CCCN)C
How it was run: as §1

[9] = compound: C/C(=N\NC(=O)C1=CC(=CC=C1)S(=O)(=O)N2CCOCC2)/C3=C(C=CC(=C3)Cl)O
How it was run: as §1

[10] = compound: C1=CC2=C(C=CC(=C2)/C=C\3/C(=O)NC(=NCC4=CC=CS4)S3)N=C1
How it was run: as §1

[11] = compound: C1=CC2=NC=CN=C2C=C1/C=C/3\C(=O)NC(=O)S3
How it was run: as §1

[12] = compound: C1=CC=C2C(=C1)C3=NNC4=CC=CC(=C43)C2=O
How it was run: as §1

ibrutinib = compound: C=CC(=O)N1CCC[C@@H](n2nc(-c3ccc(Oc4ccccc4)cc3)c3c(N)ncnc32)C1 [ibrutinib]
How it was run: as §1

[13] = compound: CC(=O)c1cnc2ccc(-c3cc(Cl)c(O)c(Cl)c3)nc2c1N[C@H]1CC[C@H](CN(C)C)CC1
How it was run: as §1

[14] = compound: C1=CC(=C(C=C1Cl)C2=NC3=NC=CN=C3C(=N2)NC4=CC=NC=C4)F
How it was run: as §1

[15] = compound: CC(C)(O)CC(=O)NCCn1ccc2ncnc(Nc3ccc(Oc4cccc(C(F)(F)F)c4)c(Cl)c3)c21
How it was run: as §1

Measured: log2 fold change

CLCN5 isoform 2 (UniProt P51795)
inactive: erlotinib -0.009 | [1] 0.064 | [2] 0.125 | [3] -0.098 | [4] -0.011 | IRAK-1-4 Inhibitor I -0.019 | ralimetinib -0.154 | [5] -0.29 | [6] -0.004 | pinometostat 0.061 | [7] 0.021 | [8] 0.009

CPNE5 (UniProt Q9HCH3)
Sequence of UniProt Q9HCH3 (Q9HCH3 whole entry, looked up): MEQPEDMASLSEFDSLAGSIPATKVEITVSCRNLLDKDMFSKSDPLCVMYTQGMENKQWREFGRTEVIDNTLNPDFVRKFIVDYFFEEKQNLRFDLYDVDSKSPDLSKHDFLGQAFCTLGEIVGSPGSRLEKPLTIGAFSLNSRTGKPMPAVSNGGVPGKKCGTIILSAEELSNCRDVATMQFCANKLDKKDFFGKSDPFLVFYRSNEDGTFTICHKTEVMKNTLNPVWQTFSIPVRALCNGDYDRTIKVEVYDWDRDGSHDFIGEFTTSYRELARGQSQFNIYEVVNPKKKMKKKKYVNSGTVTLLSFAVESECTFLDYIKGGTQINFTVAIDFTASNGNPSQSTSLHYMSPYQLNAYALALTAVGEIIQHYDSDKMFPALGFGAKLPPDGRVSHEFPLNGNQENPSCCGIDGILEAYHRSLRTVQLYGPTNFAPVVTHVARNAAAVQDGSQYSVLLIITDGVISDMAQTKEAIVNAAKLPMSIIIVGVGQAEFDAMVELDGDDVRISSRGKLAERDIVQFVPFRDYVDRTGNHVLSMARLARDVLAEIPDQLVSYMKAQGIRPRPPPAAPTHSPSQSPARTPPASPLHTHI
active: [4] -0.879
inactive: erlotinib 0.074 | [1] -0.175 | [3] 0.087 | [5] -0.209 | [8] -0.225

CEP128 (UniProt Q6ZU80)
Sequence of UniProt Q6ZU80 (Q6ZU80 whole entry, looked up): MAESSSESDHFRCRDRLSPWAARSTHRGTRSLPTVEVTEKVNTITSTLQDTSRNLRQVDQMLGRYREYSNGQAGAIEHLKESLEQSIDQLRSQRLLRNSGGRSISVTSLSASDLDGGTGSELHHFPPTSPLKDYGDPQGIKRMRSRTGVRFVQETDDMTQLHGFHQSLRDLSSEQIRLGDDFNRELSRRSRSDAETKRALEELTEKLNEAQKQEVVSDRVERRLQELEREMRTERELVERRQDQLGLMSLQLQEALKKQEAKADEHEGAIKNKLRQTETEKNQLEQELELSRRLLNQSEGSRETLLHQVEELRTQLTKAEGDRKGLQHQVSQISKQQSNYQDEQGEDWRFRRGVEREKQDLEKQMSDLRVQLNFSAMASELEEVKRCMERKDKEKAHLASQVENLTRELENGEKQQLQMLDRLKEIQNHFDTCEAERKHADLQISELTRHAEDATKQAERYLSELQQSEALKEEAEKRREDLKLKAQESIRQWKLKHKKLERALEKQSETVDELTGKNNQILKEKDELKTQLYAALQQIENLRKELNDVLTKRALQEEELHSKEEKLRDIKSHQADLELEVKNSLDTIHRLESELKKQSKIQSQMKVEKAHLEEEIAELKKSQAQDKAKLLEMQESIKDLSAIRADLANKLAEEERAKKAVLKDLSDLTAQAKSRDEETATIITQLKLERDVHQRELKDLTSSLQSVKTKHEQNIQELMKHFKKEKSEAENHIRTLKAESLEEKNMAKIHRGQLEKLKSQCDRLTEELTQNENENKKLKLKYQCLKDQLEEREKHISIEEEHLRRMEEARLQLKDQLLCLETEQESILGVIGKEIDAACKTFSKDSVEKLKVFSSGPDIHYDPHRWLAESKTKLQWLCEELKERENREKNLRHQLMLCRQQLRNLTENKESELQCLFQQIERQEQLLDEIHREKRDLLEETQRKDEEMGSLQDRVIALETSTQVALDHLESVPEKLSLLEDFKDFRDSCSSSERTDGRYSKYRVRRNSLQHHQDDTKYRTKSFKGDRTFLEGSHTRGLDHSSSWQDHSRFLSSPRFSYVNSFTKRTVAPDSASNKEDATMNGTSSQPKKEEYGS
inactive: [9] -0.163 | [10] 0.199 | [11] 0.158 | [12] -0.037 | [3] 0.141 | [4] -0.003 | IRAK-1-4 Inhibitor I -0.149 | ibrutinib -0.055 | [13] -0.022 | pinometostat 0.012 | [8] 0.1

CA1 (UniProt E5RIF9)
inactive: [14] 0.096 | [11] 0.135 | [3] 0.014 | [4] -0.453 | ibrutinib 0.161 | [15] -0.052 | [8] -0.02

COPS3 isoform 2 (UniProt Q9UNS2)
Sequence of UniProt Q9UNS2 (Q9UNS2 whole entry, looked up): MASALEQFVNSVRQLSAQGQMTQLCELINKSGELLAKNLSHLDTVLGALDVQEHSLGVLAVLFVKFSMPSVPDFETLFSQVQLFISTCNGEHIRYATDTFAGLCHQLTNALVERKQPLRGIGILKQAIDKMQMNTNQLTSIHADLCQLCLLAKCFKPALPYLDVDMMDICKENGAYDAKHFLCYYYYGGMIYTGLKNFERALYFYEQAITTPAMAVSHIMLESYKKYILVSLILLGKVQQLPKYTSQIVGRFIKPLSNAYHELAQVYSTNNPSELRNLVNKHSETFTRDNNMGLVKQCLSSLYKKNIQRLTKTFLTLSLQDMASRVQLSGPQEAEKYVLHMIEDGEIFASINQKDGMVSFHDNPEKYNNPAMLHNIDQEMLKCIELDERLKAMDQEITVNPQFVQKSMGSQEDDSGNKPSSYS
inactive: [9] -0.24 | [14] -0.075 | [10] 0.214 | [11] -0.125 | [2] -0.568 | [12] -0.126 | [3] 0.176 | [4] -0.052 | IRAK-1-4 Inhibitor I 0.098 | ibrutinib -0.015 | [13] -0.191 | ralimetinib -0.214 | [15] -0.097 | [6] 0.258 | pinometostat 0.071 | [7] 0.046 | [8] 0.053

CCDC57 (UniProt Q2TAC2)
Sequence of UniProt Q2TAC2 (Q2TAC2 whole entry, looked up): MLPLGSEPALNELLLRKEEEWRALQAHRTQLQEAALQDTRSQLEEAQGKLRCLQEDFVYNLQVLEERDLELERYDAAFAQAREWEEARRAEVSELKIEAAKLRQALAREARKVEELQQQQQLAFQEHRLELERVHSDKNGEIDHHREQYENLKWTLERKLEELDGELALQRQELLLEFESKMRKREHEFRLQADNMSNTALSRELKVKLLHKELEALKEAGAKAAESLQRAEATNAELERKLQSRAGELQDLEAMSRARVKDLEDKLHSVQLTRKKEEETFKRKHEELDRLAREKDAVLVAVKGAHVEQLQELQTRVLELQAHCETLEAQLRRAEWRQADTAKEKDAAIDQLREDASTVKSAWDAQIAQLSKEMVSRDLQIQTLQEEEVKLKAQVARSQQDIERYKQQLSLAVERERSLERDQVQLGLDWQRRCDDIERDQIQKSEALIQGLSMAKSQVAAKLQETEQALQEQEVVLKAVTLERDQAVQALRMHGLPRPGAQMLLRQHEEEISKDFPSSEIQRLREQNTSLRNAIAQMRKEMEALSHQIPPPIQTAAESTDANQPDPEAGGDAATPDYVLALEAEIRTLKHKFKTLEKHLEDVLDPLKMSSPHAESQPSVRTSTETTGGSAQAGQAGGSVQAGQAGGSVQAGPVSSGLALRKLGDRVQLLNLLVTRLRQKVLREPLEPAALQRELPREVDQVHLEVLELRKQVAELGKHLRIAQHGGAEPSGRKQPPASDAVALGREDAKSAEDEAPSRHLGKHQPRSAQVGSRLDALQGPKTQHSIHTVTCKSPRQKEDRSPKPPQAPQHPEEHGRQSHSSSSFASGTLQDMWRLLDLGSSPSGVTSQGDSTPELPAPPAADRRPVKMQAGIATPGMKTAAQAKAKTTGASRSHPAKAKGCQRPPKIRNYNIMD
inactive: erlotinib 0.044 | [14] 0.031 | [1] -0.051 | [11] -0.021 | [2] 0.003 | [3] 0.012 | [4] 0.026 | IRAK-1-4 Inhibitor I 0.067 | ibrutinib -0.021 | ralimetinib 0.005 | [15] -0.007 | [5] 0.041 | [6] 0.05 | pinometostat -0.04 | [7] 0.042 | [8] 0.012

C6orf120 (UniProt Q7Z4R8)
Sequence of UniProt Q7Z4R8 (Q7Z4R8 whole entry, looked up): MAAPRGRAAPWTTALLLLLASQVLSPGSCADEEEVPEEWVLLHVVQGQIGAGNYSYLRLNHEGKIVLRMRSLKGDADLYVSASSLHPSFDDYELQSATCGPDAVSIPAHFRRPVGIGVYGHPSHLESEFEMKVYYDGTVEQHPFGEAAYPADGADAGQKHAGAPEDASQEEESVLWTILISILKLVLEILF
inactive: erlotinib -0.2 | [1] 0.134 | [11] -0.003 | [2] -0.009 | [3] 0.005 | [4] 0.028 | IRAK-1-4 Inhibitor I 0.116 | ibrutinib -0.003 | ralimetinib 0.015 | [5] -0.19 | [6] -0.003 | pinometostat -0.023 | [7] 0.062 | [8] 0.002

CRLS1 (UniProt Q9UJA2)
Sequence of UniProt Q9UJA2 (Q9UJA2 whole entry, looked up): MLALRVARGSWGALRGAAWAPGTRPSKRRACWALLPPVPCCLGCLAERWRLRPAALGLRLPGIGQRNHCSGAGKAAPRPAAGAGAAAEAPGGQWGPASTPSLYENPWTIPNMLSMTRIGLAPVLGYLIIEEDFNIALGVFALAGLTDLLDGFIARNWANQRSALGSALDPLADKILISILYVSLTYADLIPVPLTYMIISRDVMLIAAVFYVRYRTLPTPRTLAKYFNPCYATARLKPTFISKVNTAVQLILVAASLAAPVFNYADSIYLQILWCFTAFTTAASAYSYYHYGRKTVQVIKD
inactive: erlotinib -0.034 | [1] 0.019 | [3] -0.019 | [4] 0.074 | IRAK-1-4 Inhibitor I -0.03 | [5] 0.036 | pinometostat -0.071 | [7] -0.032 | [8] -0.005

CASK (UniProt O14936)
Sequence of UniProt O14936 (O14936 whole entry, looked up): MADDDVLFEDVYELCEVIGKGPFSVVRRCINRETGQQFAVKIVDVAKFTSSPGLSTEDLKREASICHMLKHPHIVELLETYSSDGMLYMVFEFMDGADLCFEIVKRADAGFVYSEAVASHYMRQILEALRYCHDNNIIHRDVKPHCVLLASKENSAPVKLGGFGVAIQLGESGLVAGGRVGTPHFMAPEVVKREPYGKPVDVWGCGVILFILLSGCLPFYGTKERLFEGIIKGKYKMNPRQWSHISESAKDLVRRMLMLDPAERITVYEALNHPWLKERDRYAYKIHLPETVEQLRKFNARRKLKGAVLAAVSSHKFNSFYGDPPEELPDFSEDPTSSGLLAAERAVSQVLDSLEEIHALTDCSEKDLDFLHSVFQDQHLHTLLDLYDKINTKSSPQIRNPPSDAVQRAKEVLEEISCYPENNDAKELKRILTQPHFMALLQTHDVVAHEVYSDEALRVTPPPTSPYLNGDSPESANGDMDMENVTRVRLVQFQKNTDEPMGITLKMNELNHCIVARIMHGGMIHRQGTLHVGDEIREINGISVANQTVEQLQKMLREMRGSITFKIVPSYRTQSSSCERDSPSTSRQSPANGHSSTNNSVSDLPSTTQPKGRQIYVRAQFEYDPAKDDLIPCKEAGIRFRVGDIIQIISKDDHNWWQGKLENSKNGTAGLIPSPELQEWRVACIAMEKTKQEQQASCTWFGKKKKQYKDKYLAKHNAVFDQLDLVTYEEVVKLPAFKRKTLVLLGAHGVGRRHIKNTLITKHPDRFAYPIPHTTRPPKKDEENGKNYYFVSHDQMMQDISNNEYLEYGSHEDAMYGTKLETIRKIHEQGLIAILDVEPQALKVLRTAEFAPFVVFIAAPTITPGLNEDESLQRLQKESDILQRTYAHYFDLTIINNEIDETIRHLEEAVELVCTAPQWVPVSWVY
active: [13] -0.483
inactive: erlotinib -0.018 | [9] -0.07 | [1] 0.01 | [10] 0.038 | [12] -0.136 | IRAK-1-4 Inhibitor I 0.036 | [5] 0.177 | pinometostat 0.081

CASP7 isoform 3 (UniProt P55210)
inactive: erlotinib 0.133 | [14] -0.105 | [1] 0.217 | [11] 0.118 | ibrutinib -0.005 | [15] -0.003 | [5] 0.035 | [7] 0.064

CSNK1A1 isoform 3 (UniProt P48729)
inactive: [11] 0.111 | ibrutinib 0.029

CS (UniProt F8VU34)
inactive: [11] 0.06 | ibrutinib -0.137

CASP9 (UniProt P55211)
Sequence of UniProt P55211 (P55211 whole entry, looked up): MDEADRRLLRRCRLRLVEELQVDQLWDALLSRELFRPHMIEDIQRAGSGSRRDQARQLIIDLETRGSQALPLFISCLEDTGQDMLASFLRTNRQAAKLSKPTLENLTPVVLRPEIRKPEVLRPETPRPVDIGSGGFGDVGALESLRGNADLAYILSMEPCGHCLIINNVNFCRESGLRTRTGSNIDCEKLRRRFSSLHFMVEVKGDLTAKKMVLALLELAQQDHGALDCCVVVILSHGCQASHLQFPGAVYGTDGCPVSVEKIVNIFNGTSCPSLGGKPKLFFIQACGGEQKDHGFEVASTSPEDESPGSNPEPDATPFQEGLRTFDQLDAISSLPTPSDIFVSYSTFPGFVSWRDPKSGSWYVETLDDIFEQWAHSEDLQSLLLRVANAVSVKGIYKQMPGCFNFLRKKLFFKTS
inactive: [9] 0.059 | [14] -0.016 | [10] -0.049 | [2] -0.02 | [12] 0.048 | [3] -0.054 | [4] -0.218 | IRAK-1-4 Inhibitor I 0.03 | [13] -0.096 | ralimetinib 0.008 | [15] -0.043 | [6] 0.053 | pinometostat 0.03 | [7] -0.071 | [8] -0.206
